# Test results as given in PubChem BioAssay AID624418 (National Center for Advancing Translational Sciences (NCATS), 2012).
# About 530 (0.13%) of roughly 410,000 compounds were called active. A call without a number means that no potency is given here. Inconclusive results (about 5%) are left out. The sample holds actives, similar compounds and a random draw of the others, so the mix is not that of the screen. Calls come from the whole dose curve; as a rule, active = well fitted inhibition curve with a large enough effect; inconclusive = small, poorly fitted or top-dose-only effect, or another doubt; inactive = no such curve, though single readings can be large or run the other way.
# Experiment: qHTS of GLP-1 Receptor Inverse Agonists: Cytotox Screen;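 note: loss of luciferase light is scored as toxicity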
# Details: HEK293 cAMP-luciferase reporter cells, luminescence, 24 h; series mostly up to 38.3 µM
# How it was run: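 Seeding density was 200 cells/uL; after overnight-length (12 h) culture, 23 nL compounds went on for 24 h at 37 °C. Readout used a luciferase detection reagent, luminescence taken after 12 min at room temperature.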
# Potency is the fitted concentration of half-maximal effect.
row,Structure (SMILES),Potency
1,COC(=O)c1sccc1S(=O)(=O)N(CC(=O)Nc1ccc(C)c(F)c1)c1ccc(C)c(C)c1,inactive
2,COc1ccc(-n2c(SC)nc3sc4c(c3c2=O)CCN(C(C)=O)C4)cc1,inactive
3,CCCC(=O)Nc1ccc2oc(-c3ccc(O)c(Br)c3)nc2c1,inactive
4,O=C(c1ccc2c(c1)N(Cc1ccccc1)C(=O)c1ccccc1S2(=O)=O)N1CCCC1,inactive
5,Cc1cccc(NC(=O)N2CCN(C)c3ncccc32)c1C,inactive
6,COc1ccc(CNc2nc(-c3ccccc3)nn2C(=O)c2ccccc2OC)cc1,inactive
7,CCCCOC(=O)/C(C#N)=C/c1ccc(-c2cccc(C(F)(F)F)c2)o1,inactive
8,O=c1[nH]c2cc(Br)ccc2n2cccc12,inactive
9,COC(=O)CN1C(=O)CSc2ccc(S(=O)(=O)Nc3cc(C)ccc3C)cc21,inactive
10,COC(=O)c1c(NC(=O)c2ccc(Cl)c(Cl)c2)sc2c1CCCC2,inactive
11,Cc1ccccc1CN1CCC(CNC(=O)c2cc3ccc4cccnc4c3[nH]2)CC1,inactive
12,CCSc1nnc2c(n1)OC(c1ccc(OCC(=O)O)cc1)Nc1ccccc1-2 (stereo unspecified),inactive
13,CC(C)Oc1c(Br)cc(Br)cc1/C=N/NC(N)=S,2.51 µM (active)
14,CCCCNC(=S)N/N=C1\CCCCc2ccccc21,inactive
15,Cc1cn(C)c(CC(=O)NCc2ccc(Cl)cc2)c1C(=O)O,inactive
16,CC1CCCCN1CC(=O)N1CCCc2c1c(=O)oc1ccc(OCc3ccccc3)cc21 (stereo unspecified),inactive
17,CC(C)C12CN3CC(C(C)C)(CN(C1)C3c1ccc(OCc3ccccc3)cc1)C2=O (stereo unspecified),inactive
18,COc1ccc(C2CC(=O)Nc3c2c(=O)nc2c(C)cccn32)cc1OC (stereo unspecified),inactive
19,CCc1ccc(NC(=O)c2cc(S(=O)(=O)NC3CCCCCC3)ccc2F)cc1,inactive
20,Cc1ccc(-n2cnc3cc(C(=O)NCCC4=CCCCC4)ccc32)cc1Cl,inactive
21,COc1ccccc1NC(=O)CN1C(=O)c2ccccc2Sc2ccc(C(=O)N3CCCC3)cc21,inactive
22,COc1cc(/C=C2/SC(=S)N(Cc3ccccc3)C2=O)cc(OC)c1O,10 µM (active)
23,O=C(c1cccs1)c1cn(CCOc2ccc(Cl)cc2)c2ccccc12,inactive
24,O=C1c2ccccc2C(=O)C1C(=O)C1CC1,inactive

row,Structure (SMILES),Potency
1,Cc1ccc(-n2ncc(C(=O)N(C)Cc3ccccc3)c2-n2cccc2)cc1,inactive
2,CCOc1ccc(N(Cc2ccccc2)C(=O)c2nc(SCC)ncc2Cl)cc1,inactive
3,CSc1oc(-c2cccs2)nc1S(=O)(=O)c1ccc(Br)cc1,inactive
4,CCOc1ccc(N2CC(c3nc4ccccc4n3CCOc3ccc(OC)cc3)CC2=O)cc1 (stereo unspecified),inactive
5,Cc1ccc(C(=O)Nc2ccccc2F)cc1S(=O)(=O)N1CCOCC1,inactive
6,CCOC(=O)c1cc(-c2ccc(OC)c(S(=O)(=O)Nc3ccc(OC)cc3OC)c2)on1,inactive
7,Cc1csc(NC(=S)Nc2cccc(Cl)c2)n1,0.891 µM (active)
8,CC(=O)c1ccc(N2CCN(C3C(=O)c4ccccc4N3C(C)=O)CC2)cc1 (stereo unspecified),inactive
9,COc1ccc(NC(=O)c2ccc3oc(=O)c(S(=O)(=O)c4ccc(F)cc4)cc3c2)c(OC)c1,inactive
10,CCN(CCCNC(=O)c1cc(Nc2ccc(OC)cc2)nc2ccccc12)c1cccc(C)c1,inactive
11,Cc1ccc2oc(=O)c3cnn(CC(=O)NCc4ccccc4Cl)c3c2c1,inactive
12,O=C(CCl)Nc1cccc(CP(=O)(c2ccccc2)c2ccccc2)c1,3.16 µM (active)
13,COC(=O)c1cnn(-c2ccc(C(=O)Nc3ccc(OC(F)(F)F)cc3)cc2)c1N,inactive
14,COc1ccccc1-c1cc(C(F)(F)F)nc(S(=O)(=O)CCCC(=O)Nc2ccc(F)cc2F)n1,inactive
15,CCOc1ccc(NC(=O)CN(Cc2ccccc2)S(=O)(=O)c2ccc(Cl)cc2)cc1,inactive
16,CCNC(=O)CC1C(=O)N(c2ccc(F)cc2)C(=O)N1Cc1ccc(C)cc1 (stereo unspecified),inactive
17,O=C(NCCc1ccc(Cl)cc1)c1ccc2c(c1)N(Cc1ccc(F)cc1)C(=O)CS2,inactive
18,O=C(Nc1ccc(Br)cc1)c1ccc(Br)c(S(=O)(=O)NCc2ccccc2)c1,inactive
19,O=c1c2ccccc2n(Cc2cccc(Cl)c2)c(=O)n1Cc1ccccc1,inactive
20,CCCCN(CC(=O)Nc1cccc(S(=O)(=O)N2CCCC2)c1)Cc1nc2ccccc2c(=O)[nH]1,inactive
21,CN(CC(=O)NCCN1CCOCC1)S(=O)(=O)c1ccc(F)cc1,inactive
22,O=C(CCOc1ccccc1)N(Cc1cccnc1)c1nc2ccc(Cl)cc2s1,inactive
23,CCC1CCCCN1Cc1c(O)ccc2c(=O)c(Oc3ccccc3Cl)c(C(F)(F)F)oc12 (stereo unspecified),inactive
24,CCOC(=O)c1ccc(CN(Cc2ccccc2)S(=O)(=O)c2ccc(Cl)cc2)cc1,inactive

row,Structure (SMILES),Potency
1,Cc1nc(SCCOc2ccc(Cl)cc2)[nH]c(=O)c1Cc1ccccc1,inactive
2,Clc1ccc(CSc2nncn3c2cc2occc23)cc1,inactive
3,CCN(CC(=O)NC(=O)NCc1ccccc1)Cc1nc2ccccc2c(=O)[nH]1,6.31 µM (active)
4,Cc1ccc(OC(=O)CSc2nnc(-c3cccs3)o2)cc1,inactive
5,CC(=O)N1CCc2cc(S(=O)(=O)NC(Cc3ccccc3)C(=O)NCc3ccc(C)cc3)ccc21 (stereo unspecified),inactive
6,Cc1ccc(S(=O)(=O)NCc2nc3nc(C)cc(C)n3n2)cc1,inactive
7,CCOc1ccc(NC(=O)c2cc3c(=O)n(Cc4cccs4)ccc3nc2C)cc1,inactive
8,O=C(c1ccc(Cl)cc1)n1nc(-c2cccnc2)nc1NCc1ccc(F)cc1,inactive
9,CCOC(=O)Cn1c(=O)n(C2CCCCC2)c2nc(-c3cccc(OC)c3)nc(C(N)=O)c21,inactive
10,O=C(NCC(c1ccc2c(c1)OCO2)N1CCN(c2ccccc2)CC1)C(=O)Nc1ccccc1F (stereo unspecified),inactive
11,CCOc1ccc(N(Cc2ccccc2)C(=O)c2nc(S(C)(=O)=O)ncc2Cl)cc1,7.94 µM (active)
12,CCN(CCCNC(=O)c1c(C)oc2ncn(CC(C)C)c(=O)c12)Cc1ccccc1,inactive
13,O=C(Cn1ncc2c3ccccc3n(Cc3ccccc3)c2c1=O)NC1CCCCCC1,inactive
14,CCn1cc(C(=O)OCC(=O)Nc2cc(C)cc(C)c2)c(=O)c2ccc(C)nc21,inactive
15,CCOc1ccc(NC(=O)Cn2c(=O)n(CCCC(=O)NCc3ccc4c(c3)OCO4)c(=O)c3ccccc32)cc1,inactive
16,CCCCN(CC)C(=O)c1c[nH]c2ccc(S(=O)(=O)Nc3cccc(OC)c3)cc2c1=O,inactive
17,CC(=O)N1c2ccccc2CC1C(=O)N1CCN(c2ccc(F)cc2)CC1 (stereo unspecified),inactive
18,COc1cccc(Cn2c(SCc3ccc(C(=O)N4CCC(C)CC4)cc3)nc3ccncc32)c1,inactive
19,COCCNC(=O)CSc1c(C)cnc2c1c(=O)n(C)c(=O)n2C,inactive
20,CN(Cc1ccccc1)C(=O)c1cn(C)c2ccc(S(=O)(=O)N(C)C3CCCCC3)cc2c1=O,inactive
21,COc1ccc(CC(=O)N2N=C(C)CC2(O)C(F)(F)F)cc1 (stereo unspecified),6.31 µM (active)
22,COc1cccc(-c2nc(S(=O)(=O)c3ccc(C)cc3)c(NCc3ccccc3)o2)c1,inactive
23,Cc1ccc(-c2noc(CSc3nnc(-c4ccc(Cl)cc4)n3C)n2)cc1,inactive
24,CN(Cc1ccccc1)C(=O)CCS(=O)(=O)c1cc(Br)cc2c1N(C(=O)C1CC1)CC2,inactive

row,Structure (SMILES),Potency
1,CCOc1ccc(NC(=O)CSc2c3c(nc4ccccc24)CCCC3)cc1,inactive
2,S=C(NCCc1ccccc1)NCc1ccccc1Cl,inactive
3,CCc1cccc(NC(=O)c2cc(-c3ccccc3)n[nH]2)c1,inactive
4,COc1ccc(NC(=O)CN2CCCN(Cc3ccccc3)S2(=O)=O)cc1,inactive
5,CCc1nc2nc(C)cc(Nc3ccc(F)c(Cl)c3)n2n1,inactive
6,Clc1cccc(-n2ncc3c(NCCc4ccccc4)ncnc32)c1,inactive
7,CCOC(=O)c1ccc(NC(=O)c2ncn(-c3ccccc3)n2)cc1,inactive
8,Cc1cn(C)c(CC(=O)NCc2ccccc2)c1C(=O)O,inactive
9,C/C(=N\NC(=O)c1ccc(C)cc1)C1C(=O)c2ccccc2C1=O,4.47 µM (active)
10,CCOc1cc(C(=O)NCCc2csc3nc(-c4ccc(C)cc4)nn23)cc(OCC)c1OCC,inactive
11,Oc1ccc(N=Nc2nccs2)c(O)c1,8.91 µM (active)
12,Cc1ccc(-n2c(SCC(=O)Nc3cccc(F)c3)nc3c(oc4ccccc43)c2=O)cc1C,inactive
13,COc1ccc(NC(=O)N2CCCn3nc(C)cc32)cc1OC,inactive
14,O=C(c1ccc(C(F)(F)F)cc1)N1CCC(c2nc(-c3ccc(S(=O)(=O)N4CCCC4)cc3)no2)CC1,inactive
15,CCn1cc(C(=O)NCc2ccc(C)cc2)c(=O)c2cc(S(=O)(=O)N3CCc4ccccc4C3)ccc21,inactive
16,COc1cc(C2c3c(oc4ccccc4c3=O)C(=O)N2c2nc(C)c(C)s2)ccc1O (stereo unspecified),inactive
17,CCOc1ccc(-c2nonc2NC(=O)c2oc3ccc(CC)cc3c2C)cc1,inactive
18,CCCN(C(=O)Cn1cc(S(=O)(=O)N2CCN(c3ccccc3F)CC2)c2ccccc2c1=O)c1cccc(C)c1,inactive
19,CCOc1ccc(NC(=O)C2CCN(S(=O)(=O)c3cc(-c4noc(C)n4)ccc3C)CC2)cc1,inactive
20,Cc1ccc2nc(CNC(=O)c3ccccc3)[nH]c2c1,inactive
21,COc1cc(/C=C/C(=O)N2CCc3ccccc3C2)cc(OC)c1OC,inactive
22,Cc1ccc(CCNC(=O)c2ccc(CS(=O)(=O)Cc3cccc(C)c3)o2)cc1,inactive
23,CCN(CC)S(=O)(=O)c1ccc(C(=O)N=c2sc3cccc(OC)c3n2C)cc1,inactive
24,COc1ccc(CCNCc2c(C(=O)O)c(C)n(Cc3cccc(C)c3)c2C)cc1OC,inactive
